# Assay results taken from PubChem BioAssay (NCI).
# Values joined by “and” are separate entries in the source; they are usually repeats but may differ in a detail not shown here. Equal entries are not always repeated. About 79,000 compounds went through this panel and 15% of them were active in at least one assay; those are over-represented in the sample as a whole. The source holds several records for some structures; these can differ, active in one and inactive in another. Active and inactive are the calls of the source. Cut-off read from the data, not from the text of the source: active = growth inhibition above about 70%; inactive = the rest.
# Assays:
# [1] = NCI Yeast Anticancer Drug Screen. Data for the rad50 strain (AID 155);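 note: 0% = growth of vehicle-only cultures of the same strain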; conditions: S. cerevisiae rad50 strain growth inhibition; at 50.0 µM; stronger effect = higher value
# Method in brief: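 Compounds were tested on a yeast strain with an engineered DNA damage repair alteration; the reported value is growth inhibition normalised to vehicle treatment.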
# [2] = NCI Yeast Anticancer Drug Screen. Data for the mec2-1 strain (AID 157); conditions: S. cerevisiae mec2-1 strain, at 50.0 µM, stronger effect = higher value
# Method in brief: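 Using mec2-1 yeast: add compound, measure growth, express inhibition versus vehicle-treated cultures.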
# [3] = NCI Yeast Anticancer Drug Screen. Data for the sgs1 mgt1 strain (AID 161);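 note: 0% = growth of cultures given vehicle only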; conditions: S. cerevisiae sgs1 mgt1 strain, at 50.0 µM, stronger effect = higher value
# Method in brief: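 Yeast cells carrying a defined DNA-repair defect were exposed to test compounds. Growth inhibition was measured relative to vehicle-treated controls.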
# [4] = NCI Yeast Anticancer Drug Screen. Data for the cln2 rad14 strain (AID 165);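 note: 0% = growth equal to vehicle treated cultures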; conditions: S. cerevisiae cln2 rad14 strain, at 50.0 µM, stronger effect = higher value
# Method in brief: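 Yeast strain cln2 rad14, bearing defects in cell cycle control and DNA repair, serves as the test system; values reflect growth inhibition compared with vehicle.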
# [5] = NCI Yeast Anticancer Drug Screen. Data for the bub3 strain (AID 167); conditions: S. cerevisiae bub3 mutant strain, at 50.0 µM, stronger effect = higher value
# Method in brief: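 Growth of a checkpoint-deficient yeast mutant is measured after compound exposure. Values represent inhibition relative to vehicle.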
# [6] = NCI Yeast Anticancer Drug Screen. Data for the mlh1 rad18 strain (AID 175); conditions: S. cerevisiae mlh1 rad18 strain growth inhibition; at 50.0 µM; stronger effect = higher value
# Method in brief: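 Steps: expose repair-defective yeast to compound; measure growth; express inhibition against vehicle-treated controls.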
Structure (SMILES),growth inhibition [1],growth inhibition [2],growth inhibition [3],growth inhibition [4],growth inhibition [5],growth inhibition [6]
CNC(Cc1ccccc1)c1cccc(O)c1 (centres undefined),4.5% (inactive),-6.2% (inactive),-1.3% (inactive),-24.9% (inactive),0.4% (inactive),-5.15% (inactive)
O=C(O)c1ccccc1O.[Cu],-31.2% (inactive),-32.5% (inactive),-36.8% (inactive),-3.85% (inactive),-19.1% (inactive),-8.65% (inactive)
O=[N+]([O-])c1cc(Cl)ccc1O,0.2% (inactive),-5.65% (inactive),-6.5% (inactive),14.2% (inactive),-7.15% (inactive),3.75% (inactive)
CN(C)P(=S)(N(C)C)N1CCOCC1,-7.6% (inactive),-13.3% (inactive),6.55% (inactive),-16.8% (inactive),-28.3% (inactive),-9% (inactive)
ClCCN(CCCl)c1ccc(/C=N/Nc2ccnc3ccccc23)cc1,96.2% (active),96.3% (active),96.8% (active),96.5% (active),87.2% (active),88.8% (active)
CC1(CCN)COC(c2ccccc2)(c2ccccc2)OC1 (tested in a mixture with another compound),20.1% (inactive),4.15% (inactive),-0.7% (inactive),31.4% (inactive),10.2% (inactive),43.2% (inactive)
CN(Cc1ccccc1)C1=NCCN1,-1.85% (inactive),7.1% (inactive),-2.95% (inactive),-47.8% (inactive),15.1% (inactive),9.95% (inactive)
C[N+]1(C)CCN(c2ccccc2)CC1,18.9% (inactive),-29.6% (inactive),-12.5% (inactive),14.2% (inactive),-8.9% (inactive),-5.35% (inactive)
OC(COc1cccc2ccccc12)CN(CCCl)CCCl (centres undefined),6.85% (inactive),-12.5% (inactive),-5.6% (inactive),4.05% (inactive),8.55% (inactive),-30.1% (inactive)
CC1(C)C2CC[C@@]1(C)C(=O)C2Br (some centres undefined),24.9% (inactive),25.6% (inactive),-1.6% (inactive),7.55% (inactive),23.9% (inactive),-8.7% (inactive)
C/C=C1/C[N+]2([O-])CC[C@@]34c5ccc(OC)cc5N(C)[C@H]3C2CC1C4C(=O)OC (some centres undefined),7.65% (inactive),-8.05% (inactive),-3.1% (inactive),-6% (inactive),-10.8% (inactive),2.25% (inactive)
NC1(O)C(=O)NC(=O)NC1=O,-21.4% (inactive),-30% (inactive),-18.9% (inactive),-28.1% (inactive),-4.05% (inactive),5.85% (inactive)
CCOC(=O)/C=C1\Nc2ccccc2C(c2ccccc2)=NC1OC(C)=O (centres undefined),39.1% (inactive),-20.6% (inactive),22.6% (inactive),23.6% (inactive),-13.7% (inactive),-9% (inactive)
CC(C)CC(NC(=O)C(Cc1ccccc1)NC(=O)CNC(=O)CNC(=O)C(N)Cc1ccc(O)cc1)C(=O)O (centres undefined),0.9% (inactive),2.85% (inactive),-8.25% (inactive),-7.5% (inactive),-0.75% (inactive),-11.2% (inactive)
O=C(O)C(=O)O.[Ru].c1cnc2c(c1)ccc1cccnc12.c1cnc2c(c1)ccc1cccnc12,25.1% (inactive),-10.9% (inactive),2.95% (inactive),5.45% (inactive),-2.2% (inactive),5.25% (inactive)
CN1CNC2C(=O)CCC2c2ccccc21 (centres undefined),-12.2% (inactive),-39.8% (inactive),-21.3% (inactive),-7.4% (inactive),-28.9% (inactive),-9.1% (inactive)
CC1(C)N=C(N)N=C(N)N1c1ccc(Cl)c(CCCCc2ccc(S(=O)(=O)F)cc2)c1,99.8% (active),99.8% (active),99.2% (active),99.4% (active),99.6% (active),99.8% (active)
NCCN.O=N[O-].O=N[O-].O=N[O-].O=N[O-].[Co+3].[K+],-1.1% (inactive),4.05% (inactive),14.4% (inactive),12.3% (inactive),3.6% (inactive),2.1% (inactive)
CC(=O)O/C=C(/C=C/OC(C)=O)C(C/C=C(\C)C#CC=C(C)C)OC(C)=O (centres undefined),4.95% (inactive),-13.7% (inactive),0.8% (inactive),-2.2% (inactive),5.5% (inactive),-0.1% (inactive)
NS(=O)(=O)c1ccc([As](=O)(O)c2ccccc2)cc1,14.2% (inactive),-9.35% (inactive),7.85% (inactive),15.7% (inactive),9.5% (inactive),-7.75% (inactive)
N#CCCNCCC#N,3.95% (inactive) and 11.8% (inactive) and 12.2% (inactive),4.4% (inactive) and -11.6% (inactive) and 3.15% (inactive),-6.05% (inactive) and 9.35% (inactive) and -2.9% (inactive),-41.6% (inactive) and 25.7% (inactive) and 16.1% (inactive),-4.95% (inactive) and 8.65% (inactive) and 1.45% (inactive),6.15% (inactive) and 13.7% (inactive) and 14.7% (inactive)
O=S(=O)(F)c1cc(Cl)c(S)cc1Cl,7.75% (inactive),-1.85% (inactive),4.2% (inactive),16.1% (inactive),-1.55% (inactive),-2.45% (inactive)

Structure (SMILES),growth inhibition [1],growth inhibition [2],growth inhibition [3],growth inhibition [4],growth inhibition [5],growth inhibition [6]
O=C(NCP(=O)(O)O)c1cccnc1,-10.7% (inactive) and -6.8% (inactive),-29.5% (inactive) and -10.8% (inactive),-4.9% (inactive) and 6.8% (inactive),-37.6% (inactive) and -25.1% (inactive),-32.8% (inactive) and -6.75% (inactive),2.85% (inactive) and -10.2% (inactive)
Cn1c(=O)n(C)c(=O)n(C)c1=O,3.8% (inactive),6.65% (inactive),-5.2% (inactive),-1.55% (inactive),14.6% (inactive),-12.6% (inactive)
O=C(O)COc1ccc(Cl)cc1Cl (tested in a mixture with another compound),-0.5% (inactive),-3.35% (inactive),14.7% (inactive),-19.1% (inactive),-9.5% (inactive),-0.9% (inactive)
[Cl][Sn]([Cl])([c]1ccccc1)[c]1ccccc1,0.95% (inactive) and 97.1% (active),29.9% (inactive) and 96.2% (active),41.5% (inactive) and 95.1% (active),-35.4% (inactive) and 95.2% (active),48.4% (inactive) and 95.8% (active),51% (inactive) and 97.2% (active)
NC(=NCc1ccccc1)N[N+](=O)[O-],-7.3% (inactive),3.65% (inactive),-10.6% (inactive),17.7% (inactive),30.7% (inactive),-3.15% (inactive)
C=CCN(CC=C)C(Cc1ccccc1)c1ccccc1 (centres undefined),2.95% (inactive),-7.75% (inactive),-5.85% (inactive),-5.6% (inactive),11.3% (inactive),-5.95% (inactive)
COC1OC(CN=[N+]=[N-])C2OC12 (centres undefined),5.4% (inactive),-0.3% (inactive),-3.2% (inactive),3.9% (inactive),0.6% (inactive),7.95% (inactive)
N.N.O=P([O-])([O-])CN(CP(=O)([O-])[O-])CP(=O)([O-])[O-].[Pt+2],-4.25% (inactive),-9.8% (inactive),-11.1% (inactive),-12.9% (inactive),1.15% (inactive),-23.1% (inactive)
O=C(O)c1ccccc1S,7.1% (inactive) and 0.05% (inactive),-7.6% (inactive) and -15.2% (inactive),9.95% (inactive) and -8.35% (inactive),18.9% (inactive) and -22.2% (inactive),-1.75% (inactive) and 5.25% (inactive),2.75% (inactive) and 11.5% (inactive)
OC[P+](CO)(CO)CO,-2.8% (inactive),1.05% (inactive),-8.15% (inactive),-24.9% (inactive),14.7% (inactive),-5.9% (inactive)
O=C(O)CN1C(=O)CN=C(c2ccccn2)c2cc(Cl)ccc21,-5.45% (inactive),-8.6% (inactive),-23.8% (inactive),-50.6% (inactive),-15.3% (inactive),-17% (inactive)
CCOP(=O)(OCC)C1CCC(=O)O1 (centres undefined),-14.2% (inactive),-20.2% (inactive),-14% (inactive),12.4% (inactive),10.6% (inactive),10.6% (inactive)
O.O=S(=O)(O)O.[Co+3].[NH2-].[NH2-].[NH2-].[NH2-].[OH-],31.2% (inactive),10.7% (inactive),8.6% (inactive),29.2% (inactive),12.4% (inactive),21.5% (inactive)
COc1cccc2c1C(=O)c1c(O)c3c(c(O)c1C2=O)CC(O)(C(=O)CO)CC3OC1CC(N2CCOCC2C#N)C(O)C(C)O1 (centres undefined),86.7% (active),90.2% (active),88.9% (active),86.5% (active),88.2% (active),89.8% (active)
Cc1cccc(N=Nc2ccc(N(C)C)cc2)c1,-8.45% (inactive),-36.6% (inactive),2.4% (inactive),-29.6% (inactive),-8.6% (inactive),-13.3% (inactive)
COc1ccc(C(OCC2OC(n3ccc(NC(=O)c4ccccc4)nc3=O)CC2OP2(=S)SCCS2)(c2ccccc2)c2ccc(OC)cc2)cc1 (centres undefined),10.6% (inactive),-13.1% (inactive),-4.1% (inactive),10% (inactive),37% (inactive),78.7% (active)
COCCCCCC(=O)CP(=O)(OC)OC,-7.15% (inactive),-1.4% (inactive),-1.2% (inactive),-12.9% (inactive),-6.4% (inactive),8.95% (inactive)
O=C(CC(=O)C(F)(F)F)c1cccs1.[Fe],22.1% (inactive) and 27.1% (inactive),34.8% (inactive) and 30.1% (inactive),33.2% (inactive) and 28.4% (inactive),11.2% (inactive) and 10.8% (inactive),20.9% (inactive) and 21.2% (inactive),48.2% (inactive) and 42.5% (inactive)
c1ccc(-c2cccc(-c3ccccc3)c2)cc1,30.1% (inactive),15.3% (inactive),31.3% (inactive),-0.6% (inactive),24.6% (inactive),44% (inactive)
O=P(O)(O)c1ccccc1 (tested in a mixture with another compound),-28.9% (inactive),-6.45% (inactive),-15.2% (inactive),-35.1% (inactive),-31.9% (inactive),2.7% (inactive)
COc1ccc(C(c2c(O)c3ccccc3oc2=O)c2c(O)c3ccccc3oc2=O)cc1,-15.3% (inactive),-0.35% (inactive),-14.4% (inactive),-18.2% (inactive),1% (inactive),-0.7% (inactive)
CC(C)(C)c1ccc(O)cc1,-21.1% (inactive),-29.8% (inactive),-18.8% (inactive),-9.5% (inactive),-1.45% (inactive),8.85% (inactive)
